EPAC2 agonist: EPAC2 (human) agonism. EPAC2 activation, biochemical qHTS; response scale: 100% = 6.5 mM cAMP response. Q8WZA2. Potency, µM (titrated, usually from 154 µM), without a hit: at the highest dose activation, most hits filed as activators. AID 720711. 360,000 tested, 0.079% active; further: nearly all actives have a fitted effect of over 50% in size
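Setup: EPAC2 100 nM, labeled Rap1B complex 250 nM, free GDP 50 uM. Compound titrations pinned in, brief spin, 5 min room temperature incubation. Kinetic fluorescence read over 30 min, normalized to 6.5 mM cAMP.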
EPAC1 antag: antagonists of human EPAC1 | O95398 | EPAC1 GEF assay, Rap1b-BODIPY-GDP exchange fluorescence | Potency, µM (highest dose often 115 µM), for inactives: at the top dose activity change, negative = inhibition, actives largely listed as inhibitors | 360,000 tested, 0.14% active;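 further: plate controls were vehicle for no effect and positive control for full effect; nearly all actives have a fitted effect of over 50% in size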
EPAC1 ag: activates human EPAC1 exchange factor; O95398; EPAC1 agonist qHTS, biochemical assay; response scale: 100% = response to 6.5 mM cAMP; Potency, µM (top dose mostly 154 µM), without a hit: at the highest dose activation, hits mostly activators; 360,000 tested, 0.073% active; further: nearly all actives have a fitted effect of over 60% in size
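EPAC1 100 nM, Rap1B–BODIPY-GDP 250 nM, unlabeled GDP 50 uM; compound titration; 5 min RT; kinetic read ex480/em540 at 5-min intervals ×30 min; data normalized to 6.5 mM cAMP agonist control.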
USP1-UAF1 inh: blocks the human USP1/UAF1 deubiquitinase complex. O94782. recombinant USP1/UAF1, Ub-Rhodamine cleavage fluorescence. Potency, µM (doses to about 57.1 µM), for inactives: at the highest dose activity change, negative = inhibition, hits mostly inhibitors. 390,000 tested, 0.23% active. AID 743255; further: on the % scale 0 is the no-effect control and ±100 the full control effect; nearly all actives have a fitted effect of over 60% in size
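1 nM enzyme complex + cpd, 15 min RT; start with Ub-Rho 150nM final; kinetic fluorescence ex 480/em 540, 6 reads q60 s. Buffer 50mM HEPES pH 7.8, 0.5mM EDTA, 0.1 mg/ml BSA, 1mM TCEP, 0.01% Tween-20.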
EPAC2 antag: EPAC2 (human) antagonism | Q8WZA2 | EPAC2 GEF exchange of Rap1B-BODIPY-GDP, fluorescence | Potency, µM (titrated, usually from 114 µM), for inactives: top-dose activity, negative = inhibition, most hits filed as inhibitors | 360,000 tested, 0.18% active; further: on the % scale 0 is the no-effect control and ±100 the full control effect; nearly all actives have a fitted effect of over 45% in size
ALOX12 inh: ALOX12 (human) lipoxygenase inhibition. purified 12hLO, xylenol orange hydroperoxide absorbance. Potency, µM (highest dose often 108 µM), inactives show at the top dose activity change, negative = inhibition, actives largely listed as inhibitors. 580,000 tested, 1.1% active. AID 1671190; further: on the % scale 0 is the no-effect control and ±100 the full control effect
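Hydroperoxide product was detected by ferrous iron/xylenol orange as the 573 to 405 nm absorbance ratio. Arachidonic acid at 40 uM (final) was turned over for 30 min at room temperature by 150 nM human 12hLO, pH 7.0 Hepes buffer, after 15 min compound preincubation.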
* marks the source's active call; other numbers are inactive results; ? = inconclusive; · = no result given; ! = not active in a repeat. Rows were chosen to be rich in hits. Some 1.3% of all compounds tested hit in one or more screens of this group. The call rests on the fitted dose curve; in most records, active means well fitted curve in the direction sought with a large enough effect; inconclusive means small, poorly fitted or top-dose-only effect, or another doubt; inactive means no such curve, though single readings can be large; an effect the other way counts as inactive or inconclusive. Potency means the concentration at half of the fitted maximal effect.

SMILES	EPAC2 agonist	EPAC1 antag	EPAC1 ag	USP1-UAF1 inh	EPAC2 antag	ALOX12 inh
CN(C)c1ccc(C=c2c3cc(O)ccc3n3c2cc(-c2ccccc2)[n+]3C)cc1	4%	-30%	-4%	28µM*	-16%	?
Nc1ncnc2c1nc(Br)n2[C@@H]1O[C@@H]2COP(=O)(O)O[C@H]2[C@H]1O	?	1.3µM*	11µM*	15%	2.5µM*	-3%
Cc1cc(C)c(NC(=O)CSc2nnc(-c3ccc(F)cc3)n2N)c(C)c1	·	·	·	·	·	1%
Cc1ccc(S(=O)(=O)Nc2ccccc2N=Cc2ccc([N+](=O)[O-])cc2[N+](=O)[O-])cc1	1%	7%	4%	-25%	8%	25µM*
CCNC(=S)NNC(=S)NCC1CCCO1 (centres undefined)	·	·	·	·	·	39%
CC(SC1=NS(=O)(=O)c2ccccc21)C(=O)O (centres undefined)	·	·	·	·	·	0.71µM*
O=C(NC1CCCC1)C1CCN(c2ncnc3nc[nH]c23)CC1	·	·	·	·	·	6%
Cc1c(C(=O)N(C)Cc2nc3ccsc3c(=O)[nH]2)cnn1-c1ccc(F)cc1F	·	·	·	·	·	4%
O=C(CCS(=O)(=O)c1nc(-c2cccs2)cc(C(F)(F)F)n1)Nc1ccc(OC(F)(F)F)cc1	·	·	·	14µM*	·	?
Cc1c(C(C)(C)C)sc(=N)n1C	·	·	·	·	·	45µM*
CC(Cc1ccccc1)=NNS(=O)(=O)c1ccc([N+](=O)[O-])cc1	14%	13%	-1%	-11%	-11%	20µM*
Cn1c(-c2csc(-c3ccccc3)n2)n[nH]c1=S	4%	-20%	3%	-18%	3%	32µM*
CN(C)S(=O)(=O)N1C(=O)c2ccccc2C1=O	9%	2%	-10%	-21%	-3%	-17%
COc1cc(N(C(C)=O)c2ccc(O)c(C(=O)O)c2)c2ncccc2c1	5%	-1%	3%	32µM*	-8%	-22%
FC(F)(F)c1nc(=S)c2ccccc2[nH]1	6%	-10%	-7%	-24%	6%	28µM*
CC(C)c1cc(=O)oc2cc(OCC(=O)NCCc3ccccc3)ccc12	·	·	·	·	·	30%
Cc1ccc(NC(=O)c2nn(C)c(=O)c3ccccc23)c(O)c1	·	·	·	·	·	-5%
CCOC(=O)c1cc2cc(Oc3ccc4[nH]c(C(=O)OCC)cc4c3)ccc2[nH]1	·	·	·	·	·	61%
COC(=O)CO[C@@H]1CO[C@H]2[C@@H]1OC[C@@H]2NC(=S)Nc1cc(C)cc(C)c1	·	·	·	·	·	71µM*
COc1ccc(CC(=O)NCc2nnc3ccccn23)cc1OC	·	·	·	·	·	-14%
C/C(=N\NC(=S)NCc1ccccc1)c1ccc(Br)cc1	6%	-7%	4%	-13%	-1%	?
Cc1ccc2nc(-c3ccc(C)o3)cc(C(=O)O)c2c1	·	·	·	·	·	5µM*
CN(C)c1ccc(C(=C2C=CC(=[N+](C)C)C=C2)c2ccccc2)cc1	·	·	·	·	·	0.32µM*
COCCNC(=S)NC(=O)c1ccc(C(C)(C)C)cc1	4%	-15%	6%	-11%	-10%	13µM*
COc1ccc(NC(=S)NCCc2c[nH]c3ccccc23)cc1	4%	-20%	7%	-8%	-1%	50µM*
COc1ccc(C(=O)NCc2nnc(SCC(=O)NC3CCCCC3)n2C)cc1	13%	-8%	2%	-4%	3%	40µM*
O=C(/C=C/c1ccco1)OCC(=O)c1ccccc1	·	·	·	·	·	-57%
O=S(=O)(O)c1cc(O)c2c(O)c(N=Nc3cc(Cl)ccc3O)c(S(=O)(=O)O)cc2c1	-11%	?	1%	?	28µM*	·
